Assay outcomes (PubChem BioAssay)
Compounds with a hit are over-represented: about 18% of the library has one in this group of screens.
TDP1 cell CPT – growth inhibition of DT40 Tdp1-/-;hTDP1 cells with camptothecin (screen for TDP1 inhibitors). Potency, µM (top dose mostly 46.2 µM), most hits filed as inhibitors. chicken DT40 Tdp1-/-;hTDP1 cells + 20 nM CPT, ATP luminescence, 48 h. 420,000 tested, 12% active; note: nearly all actives have a fitted effect of over 55% in size
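Cell growth measured by CellTiter-Glo luminescence after a minimum 48 h, 37 C compound exposure with 20 nM CPT in Tdp1-knockout DT40 cells stably expressing hTDP1, seeded 400/well; qHTS titration format.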
Six1-Eya2 inh – blocks human Six1 binding to Eya2; Q15475+O00167; AlphaScreen GST-Six1/His-Eya2 binding, biochemical; active compounds read low; activity change, % (test concentration not listed); 360,000 tested, 0.56% active; in the data active = activity change below about -65%; inconclusive = mostly about -30% to -63%
Target sequence (O00167 whole entry, looked up): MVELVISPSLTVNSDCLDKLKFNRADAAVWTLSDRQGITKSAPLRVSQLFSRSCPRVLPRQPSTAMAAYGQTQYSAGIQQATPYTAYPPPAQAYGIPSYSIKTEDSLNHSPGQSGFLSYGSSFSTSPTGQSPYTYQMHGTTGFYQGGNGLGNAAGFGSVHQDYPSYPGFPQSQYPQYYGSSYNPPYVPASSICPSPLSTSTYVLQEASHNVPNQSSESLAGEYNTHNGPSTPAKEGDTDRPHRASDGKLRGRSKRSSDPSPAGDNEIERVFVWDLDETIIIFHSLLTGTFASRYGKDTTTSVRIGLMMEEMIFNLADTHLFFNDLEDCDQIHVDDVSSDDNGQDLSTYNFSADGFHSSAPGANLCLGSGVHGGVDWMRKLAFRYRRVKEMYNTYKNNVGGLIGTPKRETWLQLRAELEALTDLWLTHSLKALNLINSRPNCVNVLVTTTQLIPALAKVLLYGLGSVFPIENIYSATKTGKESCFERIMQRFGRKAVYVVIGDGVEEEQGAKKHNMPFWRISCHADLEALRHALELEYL
Target sequence (Q15475 whole entry, looked up): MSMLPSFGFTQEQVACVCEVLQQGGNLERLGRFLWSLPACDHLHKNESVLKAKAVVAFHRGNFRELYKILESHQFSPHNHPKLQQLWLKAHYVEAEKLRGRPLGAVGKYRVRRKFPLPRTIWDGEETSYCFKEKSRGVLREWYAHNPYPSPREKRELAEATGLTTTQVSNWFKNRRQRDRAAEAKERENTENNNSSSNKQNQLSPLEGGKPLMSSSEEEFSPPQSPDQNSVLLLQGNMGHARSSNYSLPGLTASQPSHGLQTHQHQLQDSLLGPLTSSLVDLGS
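Compounds are tested against tagged Six1 and Eya2 proteins bridged by glutathione donor and nickel acceptor beads; after a one-hour incubation at 37 °C without light, AlphaScreen emission is recorded.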
TDP1 block – TDP1 (human) enzyme inhibition; recombinant TDP1, AlphaScreen DNA substrate cleavage; Potency, µM (doses to about 130 µM), actives largely listed as inhibitors; Q9NUW8; 350,000 tested, 0.28% active; note: nearly all actives have a fitted effect of over 40% in size
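Signal: AlphaScreen proximity between streptavidin donor and anti-FITC acceptor beads on intact substrate. Reaction: Tdp1 1 nM, substrate 15 nM final, 5 min RT after 15 min compound preincubation.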
DT40 TDP1 no CPT – qHTS for Inhibitors of human tyrosyl-DNA phosphodiesterase 1 (TDP1): qHTS in cells in absence of CPT | Potency, µM (titrated, usually from 46.2 µM), most hits filed as inhibitors | DT40 Tdp1-/- hTDP1 cells, no CPT, ATP luminescence, 48 h | 420,000 tested, 15% active; note: nearly all actives have a fitted effect of over 55% in size
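Chicken DT40 Tdp1-/- cells complemented with human TDP1, screened without camptothecin (DMSO vehicle only), 400 cells/well. Compounds pin-transferred, cells incubated at 37 °C for at least 48 hr. Growth read as ATP-dependent luminescence (CellTiter-Glo, 30 min at RT).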
CtBP-E1A blk – CtBP/E1A binding inhibition | AID 651724 | AlphaScreen GST-E1A/His-CtBP binding, 1536-well; active compounds read low | activity change, % (concentration not given with the values) | 340,000 tested, 0.49% active; in the data active = activity change below about -65%; inconclusive = mostly about -30% to -63%
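Protein mix (5X: 125 nM each GST-E1A, His-CtBP) was incubated with pinned compound 2 h at 37 deg C in dark, in 50 mM Tris pH 8.0 buffer with 300 mM NaCl. Glutathione donor and nickel acceptor beads followed; AlphaScreen signal read after 1 h.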
IL1B secr inh – inflammasome signaling inhibition, IL-1 beta readout. THP-1 LPS/ATP IL-1B secretion, AlphaLISA, 16 h; active compounds read low. activity change, % at 57.5 µM. 360,000 tested, 4.7% active. AID 743279; in the data active = activity change below about -50%; inconclusive = mostly about -30% to -49%
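THP-1 cells pretreated 1 hr with compounds (up to 57.5 uM final), then stimulated with LPS (250 ng/mL final) plus ATP (1.25 mM final); secreted IL-1B measured by AlphaLISA after 16 hr, decreased signal indicating inhibition.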
Numbers stand for hits; i = inactive; ? = inconclusive; nt = no result given. Unless noted, calls come from the whole dose curve; as a rule, active = well fitted curve in the direction sought with a large enough effect; inconclusive = small, poorly fitted or top-dose-only effect, or another doubt; inactive = no such curve, though single readings can be large; an effect the other way counts as inactive or inconclusive.

SMILES	TDP1 cell CPT	Six1-Eya2 inh	TDP1 block	DT40 TDP1 no CPT	CtBP-E1A blk	IL1B secr inh
COc1ccc(N2C(=O)/C(=C/c3cccs3)NC2=S)cc1	1.46µM	i	i	5.8µM	i	i
CCCCC[C@H](C)N1C[C@@H](COCc2ccccc2)Oc2cc(N3CCC[C@@H]3COC)ccc2S1(=O)=O	21µM	i	nt	18µM	i	i
O=C1NC(=Nc2ccccc2)SC1Cc1ccccc1 (configuration not stated)	i	i	i	i	i	i
CC(=O)N(CCC(Cc1ccccc1)c1ccc2c(c1)OCO2)Cc1ccc(Cl)cc1 (configuration not stated)	?	i	i	16µM	i	?
CC(=O)Nc1nc2ccc(NC(=O)c3ccco3)cc2s1	?	i	i	18.4µM	i	i
O=C(c1ccc([N+](=O)[O-])cc1[N+](=O)[O-])N1CCc2ccccc21	?	i	i	?	i	i
CCCN(C(=O)CCNC(=O)c1ccc(Cl)cc1)c1c(N)n(Cc2ccccc2)c(=O)[nH]c1=O	i	i	i	i	i	i
CCOc1ccc(-c2nnc3ccc(SCC(=O)NCc4ccco4)nn23)cc1	i	i	i	?	i	i
CCOc1ccccc1CNC(=O)c1cc2oc3ccccc3c2n1CC	25.9µM	i	i	18.4µM	i	?
O=C(O)c1ccc2c(c1)C(=O)N(NC(=O)c1ccccc1)C2=O	i	i	i	i	i	?
CC(C)C(=O)Nc1nnc(Cc2c[nH]c3ccccc23)s1	i	i	nt	i	i	i
COC(=O)[C@H]1C[C@@]2(O)CN(S(=O)(=O)c3ccc(C)cc3)C[C@@]2(OC(=O)NCC2CCCCC2)C[C@H]1C(=O)OC	i	i	nt	?	i	i
O=[N+]([O-])c1cc(C(F)(F)F)ccc1NCCc1c[nH]c2ccccc12	i	?	i	?	i	-96.3
COc1ccc(OC)c(NC(=O)CCCN2C(=S)NC(C)(C)CC2C)c1 (configuration not stated)	i	i	i	i	i	i
COc1ccc(-c2cccc(N3CCN(c4ccccn4)CC3)n2)cc1OC	16µM	i	nt	18µM	i	i
COc1ccc2[nH]cc(C(=O)CCl)c2c1	3.3µM	i	i	4.1µM	i	-96
CN(C(=O)COC(=O)CCC(=O)c1ccc(Cl)cc1)c1c(N)n(Cc2ccccc2)c(=O)[nH]c1=O	i	i	i	18.4µM	i	i
CC1CCN(S(=O)(=O)c2ccc3c(ccc(=O)n3CC(=O)NCc3ccccc3Cl)c2)CC1	18.4µM	nt	i	?	nt	nt
COC(=O)c1ccccc1NC(=O)Cn1c(=O)n(-c2ccc(Cl)cc2)c(=O)c2c(C)c(C)sc21	i	nt	i	?	nt	nt
CCOC(=O)N1CCC2(CC1)C(C#N)=C(N)Oc1n[nH]c(CSc3ccc(C)cc3)c12	7.31µM	i	i	?	i	i
CCCCn1nc(C(=O)NC2CCCCC2)c2ccccc2c1=O	?	i	nt	12µM	i	i
CCN(CC)c1nc2nonc2nc1N(CC)CC	i	i	i	?	i	i
CCc1nc(N2CCC3(CC2)OCCO3)c2nnn(Cc3ccccc3Cl)c2n1	?	i	i	16µM	i	?
COc1ccccc1N(C)S(=O)(=O)c1ccc(C(=O)Nc2cccc(Br)c2)cc1	?	i	i	16µM	i	-60
CCN(CC)CCCN1C(=O)C(=O)/C(=C(/O)c2ccccc2)C1c1cc(OC)ccc1OC (configuration not stated)	i	i	i	i	i	i
SMILES	TDP1 cell CPT	Six1-Eya2 inh	TDP1 block	DT40 TDP1 no CPT	CtBP-E1A blk	IL1B secr inh
Cc1[nH]c2ccccc2c1C(=O)CNc1nccs1	?	i	i	i	i	i
CCOC(=O)C1(CCCc2ccccc2)CCN(Cc2cnc(C)s2)CC1	21µM	i	i	10µM	i	-88
CCc1ccc(NC(=O)CSCc2nc(N)nc(Nc3ccccc3CC)n2)cc1	15µM	i	i	?	i	?
Cc1cnc(C(=O)Nc2ccc(N3CCCCC3)cc2)cn1	?	i	i	i	i	i
CC1(C)CC2CC(C)(CN2S(=O)(=O)c2cccc(C(N)=O)c2)C1 (configuration not stated)	i	i	i	?	nt	i
CCC(O)c1c(-c2ccccc2)nn(C)c1Cl (configuration not stated)	?	i	i	15µM	i	i
CC1(C(=O)NC2CCN(Cc3ccccc3)CC2)CCN1CCc1ccccc1 (configuration not stated)	29µM	i	nt	?	i	i
CCOc1cc(/C=N/NC(=O)c2nnn(-c3nonc3N)c2C)ccc1OCc1ccc(F)cc1	i	i	i	i	i	i
CC(C)NC(=O)c1ccc(COc2cc(Cl)ccc2Cl)o1	i	i	nt	20.6µM	i	-61.8
COCCCN1C(=O)C(=O)/C(=C(/O)c2ccc(OC)cc2)C12C(=O)N(C)c1ccccc12 (configuration not stated)	i	i	i	i	i	i
CC(C)C[C@H]1CN=C(Nc2ccccc2)N1CCC(C)c1ccccc1 (some centres not stated)	?	i	i	?	i	?
CC(C)(C)NC(=O)CN(C(=O)Cn1nnc(-c2ccc(Cl)cc2)n1)C1CCN(Cc2ccccc2)CC1	?	i	i	20.6µM	i	-81.7
CCCCNC(=O)C(=O)Nc1ccc2c(c1)N(S(=O)(=O)c1cccs1)CCC2	2.6µM	i	nt	1.8µM	i	i
CO[C@@H]1CN(C)C(=O)c2cc(NC(=O)Nc3cc(F)ccc3F)ccc2OC[C@H](C)N(C(=O)c2cnccn2)C[C@@H]1C	?	i	nt	?	i	i
Cc1ccc(C(=O)NCCc2nc3ccccc3[nH]2)cc1[N+](=O)[O-]	i	i	i	?	i	i
Cc1cccc(N2CCN(C(=O)Cn3c(=O)c4cccn4c4ccc(F)cc43)CC2)c1C	21µM	nt	i	10µM	nt	nt
COc1ccc(Cl)cc1N(C)C(=O)Cc1noc2ccc(C)cc12	16µM	nt	i	18µM	nt	nt
c1csc(Cc2nn3c(-c4ccncc4)nnc3s2)c1	?	i	nt	i	i	i
NS(=O)(=O)c1ccc(N=Nc2cc3ccccc3c(C(=O)O)c2O)cc1	0.398µM	nt	nt	1.12µM	nt	nt
C=CCNc1nc(-c2sc(NC(=O)CC)nc2C)cs1	?	i	i	?	i	?
CSc1cccc(NC(=O)c2ccc3c(c2)CCCN3S(C)(=O)=O)c1	16.4µM	nt	i	?	nt	nt
COc1ccc(NC(=O)c2ccc(-c3ccccc3C(F)(F)F)o2)cc1	?	i	nt	16.4µM	i	i
CC(=O)c1ccc(NC(=O)CSc2nc(=O)n(CCN3CCOCC3)c3c2CCC3)cc1	i	i	nt	i	i	i
O=S(=O)(Cc1ccccc1)N(O)c1ccccc1	20.6µM	i	i	23.1µM	i	-63.0
Cc1ccc(/C=C/c2ccc3cccc(O)c3n2)s1	?	i	i	16µM	i	i
Cc1ccc(SCC(=O)Nc2ccccc2N2CCOCC2)cc1	?	i	i	?	nt	i
